Results filed as inconclusive are left out. A number with no mark means an inactive call. The source made the active and inactive calls. The call rests on the fitted dose curve; in most records, active means well fitted curve in the direction sought with a large enough effect; inconclusive means small, poorly fitted or top-dose-only effect, or another doubt; inactive means no such curve, though single readings can be large or run the other way.
experiment: Cytometric Cell-Based qHTS for Inhibitors of the mTORC1 Signaling Pathway in MEF (Tsc2-/-, p53-/-) Cells (AID 2660); settings: mTORC1 pathway cytometry; series mostly up to 38.3 µM; activity change, negative = inhibition: at the top concentration;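 further: Tsc2 and p53 null MEFs carrying empty vector with compound for 24 h; percent of cells above a phospho-rpS6 to PI ratio cutoff in each well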
Excerpt: NIH Molecular Libraries Probe Production Centers Network [MLPCN]
NIH Chemical Genomics Center [NCGC]
Assay Submitter (PI): Blenis, John; Hoffman, Greg; Harvard University
NCGC Assay Overview: The mammalian target of rapamycin (mTOR) is an intracellular serine/threonine kinase Aberrant regulation of mTOR signaling plays a causative role in a number of human diseases, including cancer, benign tumors such as lymphangioleiomyomatosis (LAM) and Tuberous Sclerosis Complex (TSC), and metabolic diseases such as diabetes and obesity. This project aims to identify inhibitors of ribosomal protein S6 (rpS6) phosphorylation. The phosphorylation of rpS6 is a key event downstream of mTOR activation. The assay uses a phospho-specific antibody of phospho-rpS6 to detect inhibitors of mTOR activation. Mutations in the Tsc1 and Tsc2 genes are the underlying genetic lesions responsible for TSC, causing constitutive activation of the mTORC1 pathway and leading to profound effects on cell metabolism. Aberrant metabolism in cancer has recently received significant attention as a target to develop therapeutic agents in the treatment of cancer.1 As Tsc2-/- cells have lost the ability to respond to energy and growth factor deprivation, these cells are unable to properly down regulate cellular biosynthetic processes in response to metabolic stress, and are thus extremely sensitive to glucose deprivation-induced death.2 A central goal of this project is to explore the unique cell survival and metabolic properties of cells with Tsc1 or Tsc2 by screening for compounds that selectively target the Tsc2-/- MEFs by screening both Tsc2-/- and WT MEF cell lines. We hope to better understand these aspects of TSC physiology in order to exploit them for therapeutic benefit.
NCGC Acumen Assay Protocol Summary:
For quantitative high throughput analysis of mTORC1 signaling, we developed a cell-based assay for immuno-fluorescence based detection of rpS6 phosphorylation on the Acumen Explorer that will be used a platform for the primary small molecule screen. Mouse embryonic fibroblasts (MEFs) are cultured in 1536-well plates using DMEM + 10% FBS. Twenty-four hrs after plating, test compounds (solubilized in DMSO) are delivered and incubated with the cells for 24 hrs at 37 degree Celsius. Following the incubation, media with compound is aspirated and the cells are fixed in 4% paraformaldehyde (PFA) containing PBS + 0.2% TX-100. Next, PFA is aspirated, cells are washed two times with PBS plus 0.2% TX-100 and the cells are blocked for 1 hr at room temperature (blocking buffer: LiCOR Blocking Buffer plus 0.2% TX-100). This is followed by aspiration and staining with Alexa-488 conjugated-phospho-rpS6 Ser235/236 antibody for 2 hours at room temperature (Cell Signaling Technology # 4803, 1:50 dilution in blocking buffer). Cells are washed two times with PBS plus 0.2% TX-100, and stained with 10 uM propidium iodide (PI) for 20-25 minutes for cell number measurement (1:500 dilution of Hoescht staining is also added for IN Cell imaging). The plates are scanned on the Acumen Explorer laser scanning instrument (TTP Labtech) using the 488nm laser for simultaneous excitation of the Alexa-488 and PI. The fluorescence emission from the Alexa-488 conjugated rpS6 phospho-235/236 antibody staining is selected using a […] band pass filter. Fluorescence emission from the PI stain is selected using a 575-640 nm band pass filter. The normalized phospho-S6 staining is calculated as the ratio of the integrated Alexa 488 intensity divided by the integrated PI intensity for the single concentration rapamycin control (7.5 nM) and DMSO columns. […] Inhibition of the pathway is defined based on the normalized phospho-S6 intensity in rapamycin treated cells. […]

Row | Structure (SMILES) | activity change, negative = inhibition [%] | outcome
1 | OC(CN1CCC(Cc2ccc(F)cc2)CC1)c1ccc(Cl)cc1 (stereo not given) | 0.779 | 
2 | Cn1cnc([N+](=O)[O-])c1Sc1ncnc2nc[nH]c12 | 7.04 | 
3 | CCCC(CCC)C(=O)O | 0.917 | 
4 | N=c1nc(N2CCCCC2)cc(N)n1O | -1.26 | 
5 | Cc1cn[nH]c1 | 0.604 | 
6 | NC(=O)c1cnccn1 | 2.39 | 
7 | CCOC(=O)N1CCC(=C2c3ccc(Cl)cc3CCc3cccnc32)CC1 | 2.45 | 
8 | Cc1ccccc1C(OCCN(C)C)c1ccccc1 (stereo not given) | -0.187 | 
9 | O=NN(CCCl)C(=O)NCCCl | -2.28 | 
10 | O=C(O)COCCN1CCN(C(c2ccccc2)c2ccc(Cl)cc2)CC1 (stereo not given) | 3.85 | 
11 | Cc1cnc(NC(=O)C2=C(O)c3ccccc3S(=O)(=O)N2C)s1 | 6.57 | 
12 | Cc1[nH]c(=O)c(C#N)cc1-c1ccncc1 | 4.03 | 
13 | Cc1ccc(N(CC2=NCCN2)c2cccc(O)c2)cc1 | 6.79 | 
14 | CCN(CC)CCCC(C)Nc1ccnc2cc(Cl)ccc12 (stereo not given) | 6.7 | 
15 | N[C@@H]1CONC1=O | -0.549 | 
16 | Cc1[nH]c(=O)c(C#N)cc1-c1ccc2nccn2c1 | -9.39 | 
17 | NC(N)=NC(=O)c1nc(Cl)c(N)nc1N | 7.63 | 
18 | Cc1cccc(-c2[nH]c(C(C)(C)C)nc2-c2ccc3nccnc3c2)n1 | -18.8 | 
19 | NCCc1ccc(O)c(O)c1 | 5.27 | 
20 | C[C@]12CCC(=O)C=C1CC[C@@H]1[C@@H]2[C@@H](O)C[C@@]2(C)[C@H]1CC[C@]2(O)C(=O)CO | -13.9 | 

Row | Structure (SMILES) | activity change, negative = inhibition [%] | outcome
21 | CCOC(=O)C1=C[C@]2(CC)CCCN3CCc4c(n1c1ccccc41)[C@@H]32 | -2.32 | 
22 | CC(C)NCC(O)COc1ccc(COCCOC(C)C)cc1 (stereo not given) | 5.86 | 
23 | NCCCC(N)(C(=O)O)C(F)F (stereo not given) | 4.32 | 
24 | CCCCNc1cc(C(=O)O)cc(S(N)(=O)=O)c1Oc1ccccc1 | 16 | 
25 | Nc1nc2ccc(OC(F)(F)F)cc2s1 | -1.35 | 
26 | O=c1[nH]cnc2[nH]ncc12 | -0.653 | 
27 | CCC(C)N(C)C(=O)c1cc2ccccc2c(-c2ccccc2Cl)n1 (stereo not given) | -0.0965 | 
28 | CC(=O)Oc1ccccc1C(=O)O | 6.93 | 
29 | O=c1n(CCCN2CCN(c3cccc(Cl)c3)CC2)nc2ccccn12 | -15.4 | 
30 | Nc1ccc(S(=O)(=O)Nc2ccnn2-c2ccccc2)cc1 | 3.45 | 
31 | NNCCc1ccccc1 | -8.99 | 
32 | CC(C)C[C@H](NC(=O)[C@@H](O)[C@H](N)Cc1ccccc1)C(=O)O | 4.69 | 
33 | O=C1CCc2cc(OCCCCc3nnnn3C3CCCCC3)ccc2N1 | 6.17 | 
34 | Oc1ccc(C2CNCCc3c2cc(O)c(O)c3Cl)cc1 (stereo not given) | -0.713 | 
35 | Nc1nc2c(ncn2COCCO)c(=O)[nH]1 | 3.24 | 
36 | CC(C)(C)NCC(O)c1ccc(O)c(CO)c1 (stereo not given) |  | inactive
37 | Clc1cccc(Cl)c1NC1=NCCN1 | 2.61 | 
38 | Cc1oncc1C(=O)Nc1ccc(C(F)(F)F)cc1 | -2.74 | 
39 | c1ccc([C@H]2CN3CCSC3=N2)cc1 | -0.311 | 
40 | CNC[C@H](O)c1cccc(O)c1 | 4.28 | 
